A selection: hits, their analogues and other compounds. The true share with any hit is near 8%.
HT1080 IDH1KD tx: HT-1080 IDH1 knockdown cell toxicity (counter line). HT-1080 IDH1 knockdown viability, ATP luminescence, 48 h. Potency, µM (top dose mostly 46.1 µM), for inactives: at the highest dose activity, negative = toxicity, most hits filed as cytotoxic. 360,000 compounds, 2% hits. AID 686971;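 note: 0% = DMSO wells and -100% = cell-free medium wells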
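In this qHTS, HT-1080 cells depleted of IDH1 are exposed for 48 h at 37 °C to compound titrations. Toxicity is scored from CellTiter-Glo luminescence, with DMSO as full viability and medium alone as none.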
KB-3-1 cytotox: kills parental KB-3-1 adenocarcinoma cells; KB-3-1 viability, CellTiter-Glo ATP luminescence, 72 h; Potency, µM (top dose mostly 46.1 µM), most hits filed as cytotoxic; 400,000 compounds, 1.4% hits; note: % is set by controls: 0 for no effect and ±100 for the full control effect; nearly all actives have a fitted effect of over 60% in size
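KB-3-1 parental drug-naive adenocarcinoma cells in DMEM/10% FBS, incubated 72 h at 37 C with pin-transferred compounds across a concentration series. Viability by CellTiter-Glo luminescence; concentration-response curves fitted after normalization.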
SW480 rereplic: inducers of DNA re-replication in SW480 colon cancer cells; SW480 DNA re-replication, Hoechst DNA content imaging, 48 h; Potency, µM (titrated, usually from 46.1 µM), for inactives: top-dose re-replication activation, hits mostly activators; 340,000 compounds, 1.8% hits; note: % of control where 0% means no effect; nearly all actives have a fitted effect of over 55% in size
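Readout is total intensity of Hoechst-stained nuclei, excited at 405 nm and collected at 500-530 nm. Compound treatment lasted 48 hr at 37 C in 5% CO2 before staining.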
MCF10A rereplic: inducers of DNA re-replication in MCF 10A breast cells. 350,000 compounds, 2.9% hits. MCF 10A DNA re-replication, Hoechst nuclear intensity, 48 h. Potency, µM (doses to about 46.1 µM), inactives show top-dose activity, positive = re-replication, usual class: activators; note: % of control where 0% means no effect; nearly all actives have a fitted effect of over 50% in size
HT1080NT lethal: kills 2HG-producing HT-1080-NT fibrosarcoma cells | HT-1080-NT fibrosarcoma viability, CellTiter-Glo ATP luminescence, 48 h | 360,000 compounds, 1.6% hits | Potency, µM (top dose mostly 46.1 µM), without a hit: at the highest dose activity, negative = less viability, most hits filed as cytotoxic;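 note: NT is the 2HG producing partner of a matched IDH1 knockdown line; 0% = DMSO-treated cells and -100% = media-only wells without cells; nearly all actives have a fitted effect of over 55% in size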
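HT-1080-NT fibrosarcoma cells (2HG-overproducing), 750 cells/well in RPMI with 5% FBS, dosed after 2 h and incubated 48 h at 37C. CellTiter-Glo luminescence normalized to DMSO and no-cell wells; concentration-response curves fitted and classed.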
KB-V1 MDR tox: kills drug-selected multidrug resistant KB-V1 cells; AID 1347076; Potency, µM (doses to about 46.1 µM), actives largely listed as cytotoxic; 400,000 compounds, 3.4% hits; KB-V1 MDR cells viability, CellTiter-Glo, 72 h; note: % is set by controls: 0 for no effect and ±100 for the full control effect; nearly all actives have a fitted effect of over 60% in size
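qHTS viability screen in drug-selected KB-V1 MDR cells: 72 h compound treatment at 37 degrees C, ATP luminescence end point.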
* = called active by the depositor; i = inactive; ? = inconclusive; · = no result shown; ! = not confirmed by another sample; [ ] = dose if it differs, or a comment. Calls come from the whole dose curve; as a rule, active = well fitted curve in the direction sought with a large enough effect; inconclusive = small, poorly fitted or top-dose-only effect, or another doubt; inactive = no such curve, though single readings can be large; an effect the other way counts as inactive or inconclusive. Potency is the fitted concentration of half-maximal effect.

SMILES	HT1080 IDH1KD tx	KB-3-1 cytotox	SW480 rereplic	MCF10A rereplic	HT1080NT lethal	KB-V1 MDR tox
CCc1ccc(C(=O)NNc2ccc(Cl)cc2)cc1	6.51µM*	?	?	18.4%	?	i
CCCCNS(=O)(=O)c1ccc2nc(SCC(=O)Nc3sccc3C#N)[nH]c2c1	20.6µM*	?	6.6%	?	?	i
C/C(=N\NC(=O)c1c(Cl)c(C)nn1C)c1cccc(NC(=O)COc2ccccc2)c1	-2.7%	i	-0.7%[9.22 µM]	12.9%	-10.5%	i
Cc1ccc(NC(=O)CN(C)C(=O)CCSc2ccc(F)cc2)cc1	0.4%	i	-11.4%	6.4%	-4.9%	i
COc1ccc(NC(=O)N2CCC(C(=O)c3ccc4c(c3)OCCO4)CC2)cc1	-19.1%	i	8.3%	?	-5.9%	?
Cc1ccc(S(=O)(=O)N2CCCCC2)cc1NC(=O)COC(=O)CNC(=O)c1cc(Cl)cc([N+](=O)[O-])c1	16.9%	i	-7.8%	11.4%	20.9%	i
Brc1ccc2c(c1)C(c1cccs1)=NNC(c1cccnc1)=N2	-3.1%	i	-3.2%	3.3%	-1.5%	20.6µM*
O=C1CC(/C=C/c2ccccn2)=Nc2ccccc2N1	2.0%	18.4µM*	?	-1.4%	-1.2%	?
O=S(=O)(N(Cc1ccccc1)[C@H](CO)Cc1ccccc1)N(Cc1ccccc1)[C@H](CO)Cc1ccccc1	-4.4%	i	-0.6%	23.1µM*	-5.2%	i
Cc1cc(C(=O)OCC(=O)NC2CC2)c2ccccc2n1	14.8%	i	10.5%	-5.3%	1.3%[9.24 µM]	i
COCCCNC(=O)CSc1c2c(nc3ccc(Cl)cc13)CCCC2	?	i	-0.1%	23.1µM*	?	i
C=CS(=O)(=O)N(Cc1ccccc1Br)[C@H](CO)CC(C)C	-19.7%	23.1µM*!	?	15.5%	-12.3%	?
CC(=O)/C(C#N)=C1\NC(=O)C(Cc2ccc(C)c(C)c2)S1 (centres undefined)	?	14.6µM*	-1.1%	?	-17.9%	5.8µM*
CCOc1cc(/C=C(\C#N)c2[nH]nc(N)c2C#N)ccc1O	-23.2%	i	-9.1%	?	-17.9%	?
Cc1cc(NC(=O)c2ccc(C)s2)n(-c2nc3ccccc3[nH]2)n1	-0.2%	i	0.8%	5.2%	-7.1%	i
CNC(=O)c1ccc2nc(-c3ccccc3)c(-c3ccccc3)nc2c1	·	i	·	·	·	i
CC(C)NS(=O)(=O)c1cc(F)ccc1CN1C(=O)c2cccnc2C1=O	-5.4%	i	4.4%	3.9%	-3.9%	i
C#CC[N+](C)(C)CC#Cc1ccccc1	-4.6%	?	15.3%	17.7%	-19.3%	i
CCN(CC)CCCNC(=O)CSc1c2c(nc3cc(Cl)ccc13)CCCC2	23.1µM*	i	?	117.2%	23.1µM*	i
COC(=O)c1cnc(Oc2ccc(NC(=O)NC(=O)c3c(OC)cccc3OC)cc2)cc1C(F)(F)F	1.3µM*	?	2.59µM*	0.82µM*	?	2.31µM*
COc1cc2c(cc1OC)C(C)N(C(=O)CCNC(=O)c1ccccc1)CC2 (centres undefined)	11.3%	i	-2.3%	4.6%	-2.4%	i
CCOC(=O)c1sc2ncn(CC(=O)N(CC)CC)c(=O)c2c1C	6.4%[9.24 µM]	i	?	14.6µM*	-2.8%	i
COc1ccc(NC(=O)C(=O)N/N=C(\C)CC(=O)Nc2ccccn2)c(OC)c1	10.1%	i	-50.6%	?	15.8%	i
COc1cc2c(cc1NC(=O)CSc1nnc(COc3ccc(Cl)cc3)n1C)oc1ccccc12	?	i	?	20.1%	?	i
Cc1ccc(OCCCC(=O)Nc2ccc(Cl)c(S(=O)(=O)N3CCOCC3)c2)cc1	-20.8%	14.6µM*	?	?	-19.6%	7.31µM*
SMILES	HT1080 IDH1KD tx	KB-3-1 cytotox	SW480 rereplic	MCF10A rereplic	HT1080NT lethal	KB-V1 MDR tox
CS(=O)(=O)N(CC(=O)NC1CCCCC1)Cc1ccc(Cl)cc1	2.5%	i	0.2%	-2.2%	12.0%	i
O=S(=O)(c1ccc(S(=O)(=O)N2CCN3CCCC3C2)cc1)N1CCCC1 (centres undefined)	3.1%	i	-0.6%	-1.5%	-0.6%	?
Cc1ccc(S(=O)(=O)NCCC(=O)NC2CCCCCC2)cc1C	2.1%	i	-2.1%	-0.2%	1.8%	18.4µM*
Cc1ccc(CSc2nccc(-c3c(C)nc4ccccn34)n2)cc1	1.1%	18.4µM*	?	3.66µM*	1.7%	6.51µM*
N#C/C(=C\c1ccc(N2CCOCC2)o1)C(=O)NC1CCCCC1	-1.0%	?	-4.8%	11.3%	8.0%	i
O=C(COc1cccc2ccccc12)N1c2ccccc2CCc2ccccc21	?	?	?	8.4%	-25.5%	16.4µM*
Cc1ccc2[nH]c3c(c2c1)SC(C)(C)CC3=O	-0.4%	i	?	18.4µM*	1.9%	i
CCCCC[C@H](O)/C=C/C1C(=O)C=C[C@H]1C/C=C\CCCC(=O)OC (some centres undefined)	?	i	23.2%[9.22 µM]	18.4µM*	?	i
COc1ccc2nc3ccccc3[n+]([O-])c2c1	-5.1%	i	0.5%	0.4%	-11.3%	i
Cc1nc(SCC(=O)N(CC(C)C)C2CCS(=O)(=O)C2)c2c(C)c(C)sc2n1 (centres undefined)	-11.0%	?	-6.4%	1.6%	-6.4%	3.66µM*
CCOc1ccc(S(=O)(=O)N/N=C2/CC(c3ccccc3)Oc3ccccc32)cc1 (centres undefined)	-23.0%	?	8.8%	8.3%	-5.4%	18.4µM*
Cc1ccc(NC(=O)CSc2nnc(Cc3csc(C)n3)o2)cc1	0.6%	i	7.4%	-0.9%	-6.8%	i
Cc1cc(N/N=C/c2ccccc2Cl)nc(NCc2ccccc2)n1	?	?	?	16.4µM*	?	?
COc1cc(/C=C/C(=O)N2CCC=CC2=O)cc(OC)c1OC	4.11µM*	?	?	8.2µM*	5.8µM*	?
CCCCCCCCCn1c2c(c(=N)c3c1CCC3)CCC2	?	1.03µM*	19.0%	?	1.46µM*	i
O=C1N/C(=N\N=C\c2cccs2)SC1Cc1ccc(Cl)cc1Cl (centres undefined)	?	7.31µM*	-82.3%	20.7%	?	?
